The record followed here is PubChem BioAssay (NCI).

The structures appear in SMILES notation. About 83,000 compounds went through this panel and 20% of them were active in at least one assay; those are over-represented in the sample as a whole.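 Note: values are percent growth. 100 is the growth of untreated cells, values between 100 and 0 indicate rising inhibition; between -100 and 0 indicates cell death.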 Unmarked numbers belong to inactive results. The source made the active and inactive calls. How the source made its calls: active means growth percent below 10; inactive means the rest.

Common to all, as to experiment: NCI-60 one-dose screen, 48 h (100 = growth as untreated, 0 = no growth, -100 = all killed)
Conditions in all cases: 10 µM unless noted

Test [1] has as its system HCT-15 colon.
Test [2] concerns HT29 colon.
Test [3] has as its system SNB-75 CNS.
Test [4] has as its system SNB-19 CNS.
Test [5] deals with U251 CNS.
For test [6], the system named is PC-3 prostate.
Test [7] relates to SK-MEL-5 melanoma.
In test [8] the test system is UACC-62 melanoma.
Test [9] relates to LOX IMVI melanoma.
Test [10] concerns SK-MEL-28 melanoma.
In test [11] the test system is SK-MEL-2 melanoma.
The subject of test [12] is EKVX NSCLC.
Test [13] has as its system SN12C renal.
The test system of test [14] is UO-31 renal.
Test [15] deals with ACHN renal.
Test [16] concerns A498 renal.
The subject of test [17] is CCRF-CEM leukemia.
For test [18], the system named is MOLT-4 leukemia.
Test [19] deals with SR leukemia.
The test system of test [20] is TK-10 renal.

Regarding `CC(/C=C/c1ccccc1)=N/NC(=O)c1ccncc1`, the growth in test [1] is 100%; in [2] it was 108%; in [3], 97.7%; in test [4], 102%; in [5], 98.3%; in [6] it was 92.5%. The growth is 100% in [7]; 94.1% in test [8]; 99.5% in [9]; 118% in [10]; 106% in test [11]; 107% in test [12]. In addition, the growth in test [13] is 99.8%; in [14] it was 89%; in test [15], 111%; in [16], 95%; in [17] it was 92.5%; in test [18], 92.2%. Further, in test [19], the growth is 88.9%.
`CCOCc1nc2ccccc2c(=O)[nH]1`: the growth in test [1] is 97.2%; in [2] it was 95.9%; in test [3] it was 99.2%; in [4] it was 101%; in test [5], 102%; in test [6], 95.2%. Besides, the growth in [7] was 104%; in test [8] it was 102%; in test [9], 99.8%; in test [10], 106%; in test [11], 113%; in test [12], 95.8%. For the same compound, the growth in test [13] is 98%; in test [14], 92.9%; in test [15], 105%; in [16] it was 105%; in [17], 97.1%; in [18], 105%. Besides, the growth in test [19] is 103%.
Regarding `Nc1c(C(=O)c2ccccc2)sc2nc(-c3cc4ccccc4o3)cc(-c3ccc(Cl)cc3)c12`, the growth is 86.4% in test [1]; 106% in test [2]; 92.3% in test [3]; 111% in test [4]; 90% in [5]; 87.5% in test [6]. Moreover, the growth in [7] is 97.8%; in test [8], 102%; in test [9], 86.5%; in test [10] it was 120%; in test [11], 84.1%; in test [12] it was 103%. Besides, the growth is 165% in [13]; 79.1% in test [14]; 82.9% in [15]; 199% in test [16]; 105% in test [17]; 101% in test [18]. In addition, the growth in test [19] is 108%.
As for `CCCCCCCCCCCCCC1=NCC[N+]1(CCO)Cc1ccccc1` (centres undefined), the growth in [1] is -89.4% (active); in test [2] it was -89.3% (active); in [3], 66%; in [4], -82.1% (active); in test [5], -88.7% (active); in test [6], -88.4% (active). Further, the growth is -73.6% (active) in test [7]; -87.4% (active) in [8]; -92% (active) in test [9]; -90.7% (active) in test [10]; -61.7% (active) in [11]; -79.5% (active) in test [12]. The growth in test [13] is -84.3% (active); in [14], -86.1% (active); in test [15] it was -98% (active); in test [16] it was 54.2%; in test [17], -49.5% (active); in [18], -58.1% (active). The growth in [19] was -50.7% (active).
`Cc1cnc(SCc2ccc(Cl)cc2)[nH]c1=S`: the growth was 101% in test [1]; 82.9% in test [2]; 85.2% in test [3]; 98.2% in test [4]; 96.3% in test [5]; 104% in test [6]. In addition, the growth in [7] was 96.9%; in test [8] it was 99.4%; in test [9], 101%; in [10], 98.9%; in test [11] it was 88.5%; in [12] it was 103%. For the same compound, the growth in test [13] is 103%; in test [14], 93.9%; in [20], 95.1%; in test [15] it was 104%; in [18], 106%; in test [19] it was 89.7%.
Consider `COc1cc(/C=C/C(=O)/C=C/c2cc3ccc(Cl)cc3[nH]c2=O)ccc1O`, for which the growth in test [1] was 52.4%; in test [2], 5.63% (active); in [3], 74.4%; in test [4] it was 76.5%; in [5], 19.6%; in test [6] it was 56.2%. Further, the growth in [7] is 60.8%; in [8], 53.1%; in test [9] it was 19.8%; in test [10], 98.8%; in test [11], 89.1%; in test [12] it was 94.4%. The growth was 63.9% in test [13]; 60.3% in [14]; 64.8% in [15]; 78.8% in test [16]; 23% in test [17]; 30.3% in [18]. Further, the growth in test [19] is 10.8%.
For the compound `NC(N)=NC(N)=Nc1cc2ccccc2c2ccccc12`, the growth was 57.8% in test [1]; 12.6% in test [2]; 57.7% in [3]; 35.8% in [4]; 33.8% in test [5]; 24.4% in [6]. The growth in [7] is 45.6%; in [8], 43.6%; in [9] it was 16.5%; in [10], 55.9%; in test [11], 5.61% (active); in test [12] it was 58%. Besides, the growth is 35.4% in [13]; 32.6% in [14]; 22.9% in [15]; 26% in test [16]; 9.61% (active) in [18]; -2.98% (active) in test [19].
As to `N#CCNc1ccc(C(=O)O)cc1`, the growth in test [1] is 105%; in test [2] it was 101%; in [3] it was 103%; in test [4], 102%; in [5] it was 95%; in test [6], 94.3%. Also, the growth was 101% in test [7]; 107% in test [8]; 98.5% in test [9]; 118% in test [10]; 108% in [11]; 104% in test [12]. The growth in test [13] was 103%; in [14], 101%; in test [15], 111%; in test [17], 99.3%; in [18] it was 96.3%; in test [19] it was 99.2%.
